Laboratory results as given in PubChem BioAssay (NCATS).
Records with an inconclusive call do not appear. Activity calls are given as the source filed them. Calls come from the whole dose curve; as a rule, active = well fitted curve in the direction sought with a large enough effect; inconclusive = small, poorly fitted or top-dose-only effect, or another doubt; inactive = no such curve, though single readings can be large; an effect the other way counts as inactive or inconclusive. Numbered stars: 1 amine (or outer) side, 2 acyl side, 3 side chain; on linkers, the order of the positions; unused ones are H or OH. Square brackets hold non-standard residues; d marks the D form. Peptide text beside a SMILES is read from it. X1 = CCCCCCCCCC(=O)[C@H](C(=O)[*:2])[C@@H]1CNC(=O)[C@@H](N[*:1])CS1

Legend:
[1] = OV-KATE Cancer Cell Toxicity qHTS against the NCATS CANVASS Library (AID 1347345); note: potency is the fitted concentration of half-maximal effect
Procedure, shortened: (§1)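 1000 cells/well; 4 h settle; 11-pnt titration; 72 h, 37 degrees C, 5% CO2; CellTiter-Glo, 15min RT; luminescence read.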

[2] = UWB1.289 Cancer Cell Toxicity qHTS against the NCATS CANVASS Library (AID 1347347); note: nearly all actives have a fitted effect of over 60% in size
Procedure, shortened: as §1

[3] = OV-SAHO Cancer Cell Toxicity qHTS against the NCATS CANVASS Library (AID 1347348); note: nearly all actives have a fitted effect of over 55% in size; note: potency is the fitted concentration of half-maximal effect
Procedure, shortened: as §1

[4] = SW1088 Cancer Cell Toxicity qHTS against the NCATS CANVASS Library (AID 1347350); note: nearly all actives have a fitted effect of over 75% in size
Procedure, shortened: as §1

[5] = A2780 Cisplatin Sensitive Ovarian Cancer Cell Toxicity qHTS against the NCATS CANVASS Library (AID 1347353); note: nearly all actives have a fitted effect of over 60% in size; note: potency is the fitted concentration of half-maximal effect
Procedure, shortened: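 Seventy-two-hour exposure of cisplatin-sensitive A2780 ovarian cells to an 11-concentration qHTS series; cytotoxicity is inferred from loss of ATPLite luminescence. Bortezomib titration served as positive control.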

[6] = UWB1.289-WTBRCA1 Cancer Cell Toxicity qHTS against the NCATS CANVASS Library (AID 1347354)
Procedure, shortened: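 qHTS cytotoxicity: compounds tested in 11 concentrations on 1000 seeded cells per well over 72 h; bortezomib served as control; signal from CellTiter-Glo luminescence.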

[7] = HPAF-II 12hr Apoptosis Induction qHTS against the NCATS CANVASS Library (AID 1347358)
Procedure, shortened: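 Apoptosis in HPAF-II pancreatic cancer cells is scored as caspase 3/7 luminescence following a 12-hour exposure to an 11-point compound series.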

[8] = HPAF-II 18hr Apoptosis Induction qHTS against the NCATS CANVASS Library (AID 1347360)
Procedure, shortened: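 HPAF-II cells at 500/well were exposed for 18 h at 37 C to an 11-point compound series. Caspase-3/7 activity was read by Caspase-Glo luminescence after 15 min at RT.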

[9] = G06 Cancer Cell Toxicity qHTS against the NCATS CANVASS Library (AID 1347368); note: nearly all actives have a fitted effect of over 60% in size; note: potency is the fitted concentration of half-maximal effect
Procedure, shortened: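 Cytotoxicity toward canine glioma G06 cells is scored from cellular ATP via luminescence after 72 hr compound exposure at 500 cells/well.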

[10] = qHTS for Hypoxia signaling pathway (HIF-1) antagonists against the NCATS CANVASS Library (AID 1347374); note: nearly all actives have a fitted effect of over 60% in size; note: potency is the fitted concentration of half-maximal effect
Procedure, shortened: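 HRE-bla ME-180 cells (2,000/well, 0.5% dialyzed FBS) were pre-incubated 5 h, then given an 11-point compound series plus CoCl2 (60 uM solution as added) for 17 h at 37C. CCF4 β-lactamase read (ex 405, em 460/530 nm) after 2 h at RT.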

[11] = qHTS for Hypoxia signaling pathway (HIF-1) agonists against the NCATS CANVASS Library (AID 1347375)
Procedure, shortened: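 Inducers of HIF-1 signaling were detected in ME-180 cells bearing an HRE-driven beta-lactamase reporter after 17 h compound exposure. Activity came from CCF4-AM FRET emission ratio (460/530 nm) in qHTS format.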

[12] = DH5-alpha competent E. coli microbial cell viability qHTS against the NCATS CANVASS Library (AID 1347377); settings: outcome: dose series up to 46.1 µM unless noted
Procedure, shortened: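 Cell viability of competent DH5-alpha E. coli is scored from ATP content by luminescence. Cells sit overnight at 37C with compound across an 11-point concentration series.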

[13] = qHTS for Activators of p53 Stress Response Pathway screened against the NCATS CANVASS Library (AID 1347388)
Procedure, shortened: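 Beta-lactamase reporter driven by p53 response elements in HCT-116 cells, read as the 460 nm/530 nm emission ratio after CCF4 loading, following 16 h of exposure to an 11-point series. Cell viability was measured in the same wells by CellTiter-Glo luminescence.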

[14] = qHTS assay for small molecule disruptors of mitochondrial membrane potential screened against the NCATS CANVASS Library (AID 1347389); note: nearly all actives have a fitted effect of over 60% in size; note: potency is the fitted concentration of half-maximal effect
Procedure, shortened: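 Compounds tested in 11-point qHTS series on HepG2 cells for 1 hr; membrane-potential dye added for 30 min at 37C. Lower red-to-green ratio indicates loss of potential.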

[15] = Secretion counterscreen for inhibitors of the SERCaMP assay screened against the NCATS CANVASS Library (AID 1347390);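 note: light from luciferase secreted into medium read as a measure of general secretion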; note: potency is the fitted concentration of half-maximal effect
Procedure, shortened: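 SH-SY5Y cells with constitutively secreted GLuc reporter, 1000 cells/well, treated 20 h at 37C with compounds at 0.001 - 77 uM final; secreted luciferase read as luminescence after coelenterazine; Brefeldin A as positive control.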

[16] = qHTS for inhibitors of Wild type Zika virus screened against the NCATS CANVASS Library (AID 1347396);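 note: ATP luminescence of surviving cells so rescue from viral cell killing; series mostly up to about 46 µM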
Procedure, shortened: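 Using ATP-based luminescence (CellTiter Glo), this screen scores rescue of Vero 766 cells from wild-type Zika killing at 72 h post-infection. Compounds are tested in a concentration series.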

[17] = Redox Reaction Profiling qHTS: Assay Interference Panel against the NCATS CANVASS Library (AID 1347401); note: potency is the fitted concentration of half-maximal effect
Procedure, shortened: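 Cell-free redox surrogate: 5 uM resazurin + 200 uM DTT, 50 mM HEPES pH 7.3/50 mM NaCl; cpds pinned, 11-pt qHTS; Ex525/Em598 read t0 and t=15 min, dark.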

[18] = qHTS for H2AX Agonists against the NCATS CANVASS Library (AID 1347378); note: potency is the fitted concentration of half-maximal effect
Procedure, shortened: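 CHO-K1 cells (1000/well, overnight at 37C) exposed to compounds at several concentrations for 3 hr at 37C, 0.76% DMSO final. Lysates read by TR-FRET (phospho-H2AX S139 Eu-cryptate antibody / H2AX-d2 antibody) after 24 hr at room temperature; 665/615 nm ratio.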

[19] = qHTS for activators of Nrf2/ARE signaling pathway screened against the NCATS CANVASS Library (AID 1347391); note: nearly all actives have a fitted effect of over 60% in size; note: potency is the fitted concentration of half-maximal effect
Procedure, shortened: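 Cells carrying an ARE-driven beta-lactamase reporter (HepG2 background) are dosed for 16 h, then stained with CCF4. Cell viability in the same wells is measured by CellTiter-Glo luminescence.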

[20] = qHTS for inhibitors of ER calcium dysfunction: SERCaMP assay screened against the NCATS CANVASS Library (AID 1347393); note: nearly all actives have a fitted effect of over 40% in size; note: potency is the fitted concentration of half-maximal effect
Procedure, shortened: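 Thapsigargin-induced ER calcium depletion drives GLuc-SERCaMP secretion from SH-SY5Y cells; compounds given 16 h beforehand were scored by lowered coelenterazine luminescence after 4 h challenge.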

Measured: Potency

C[C@@H]1C(=O)[C@]23CC[C@H]1C[C@]21O[C@H]2C(C)(C)C=CC(=O)[C@@]23COC1=O
active: [10] 23.6 µM
not listed: [18] | [19] | [20]
inactive: all other assays above

C=C1C[C@@]23C=CC(=O)[C@@](C)(CCC(=O)Nc4c(O)ccc(C(=O)O)c4O)C2C[C@@H]1CC3 (some centres undefined)
active: [19] 18.6 µM
not listed: [3] | [9] | [10] | [12]
inactive: all other assays above

CCCCCCCCCC(=O)[C@@H]1C(=O)N[C@@H](CC(C)C)C(=O)N[C@H](C)C(=O)N2CCC[C@H]2C(=O)N[C@@H](C(C)C)C(=O)N[C@H]2CS[C@H]1CNC2=O (cyclo(L[dA]PV[X1]))
not listed: [4] | [8] | [9] | [12] | [16] | [19] | [20]
inactive: all other assays above

COc1cc(O)c2c3c(c(O)cc(C)c13)C(=O)OC2
active: [14] 18.6 µM | [17] 21.5 µM
not listed: [3] | [18] | [19] | [20]
inactive: all other assays above

Oc1ccc(C2c3c(O)cc(O)cc3[C@@H]3C(c4ccc(O)cc4)c4c(O)cc(O)cc4[C@H]23)cc1 (some centres undefined)
not listed: [3] | [5] | [13] | [14] | [18]
inactive: all other assays above

O=C(O)[C@@]12CO[C@@]3(O)C4CCN(CC[C@H]31)[C@H]4c1c2[nH]c2ccccc12
not listed: [3] | [18]
inactive: all other assays above

C=C1C(=O)O[C@H]2C[C@H](C)[C@@H]3CC(=O)C(C)=C3[C@H](O)[C@H]12
active: [1] 13.3 µM | [3] 14.9 µM | [5] 2.96 µM | [9] 7.43 µM | [10] 7.47 µM | [18] 17.2 µM | [15] 34.3 µM | [20] 1.72 µM
inactive: [4] | [7] | [8] | [13] | [16] | [17]
